Test results reported in PubChem BioAssay (NCATS).
“And” between values parts separate entries of the source, which are not always exact repeats. Identical values can stand only once. Records with an inconclusive call do not appear. Some structures have more than one record in an assay (separate samples or runs), and their calls can disagree. The source made the active and inactive calls. Calls come from the whole dose curve; as a rule, active = well fitted curve in the direction sought with a large enough effect; inconclusive = small, poorly fitted or top-dose-only effect, or another doubt; inactive = no such curve, though single readings can be large; an effect the other way counts as inactive or inconclusive.

Tests used:
[1] = target: Rap guanine nucleotide exchange factor 3 (Homo sapiens) (UniProt O95398); assay: Confirmatory qHTS for antagonist of cAMP-regulated guanine nucleotide exchange factor 3 (EPAC1) (AID 1645880); note: nearly all actives have a fitted effect of over 55% in size; note: potency is the fitted concentration of half-maximal effect
Rap guanine nucleotide exchange factor 3 (Homo sapiens), sequence (O95398 whole entry, looked up): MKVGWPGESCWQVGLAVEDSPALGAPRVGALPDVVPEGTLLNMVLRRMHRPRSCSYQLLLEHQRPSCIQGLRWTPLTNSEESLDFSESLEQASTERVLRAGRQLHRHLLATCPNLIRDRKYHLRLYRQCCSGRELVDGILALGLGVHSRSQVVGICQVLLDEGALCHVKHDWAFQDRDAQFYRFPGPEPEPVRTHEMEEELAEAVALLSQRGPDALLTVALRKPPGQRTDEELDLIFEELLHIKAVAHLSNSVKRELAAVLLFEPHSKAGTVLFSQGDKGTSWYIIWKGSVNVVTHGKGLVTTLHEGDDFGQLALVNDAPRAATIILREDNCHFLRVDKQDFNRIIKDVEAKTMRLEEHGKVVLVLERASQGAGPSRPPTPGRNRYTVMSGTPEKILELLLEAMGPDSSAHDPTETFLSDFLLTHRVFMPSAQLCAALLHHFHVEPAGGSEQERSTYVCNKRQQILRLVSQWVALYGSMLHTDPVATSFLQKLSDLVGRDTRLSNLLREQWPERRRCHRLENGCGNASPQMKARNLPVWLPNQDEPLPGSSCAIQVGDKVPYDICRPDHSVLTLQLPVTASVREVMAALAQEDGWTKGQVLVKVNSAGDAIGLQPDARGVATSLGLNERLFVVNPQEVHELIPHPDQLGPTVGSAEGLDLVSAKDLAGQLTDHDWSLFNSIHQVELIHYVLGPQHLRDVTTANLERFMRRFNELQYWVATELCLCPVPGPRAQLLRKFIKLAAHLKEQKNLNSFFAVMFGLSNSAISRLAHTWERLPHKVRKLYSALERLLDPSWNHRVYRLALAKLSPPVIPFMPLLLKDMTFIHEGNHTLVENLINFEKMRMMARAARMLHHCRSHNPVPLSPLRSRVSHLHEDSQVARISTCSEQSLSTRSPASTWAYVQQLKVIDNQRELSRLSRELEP
Procedure, shortened: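 Nucleotide exchange uses 100 nM EPAC1, 250 nM RAP1B-BODIPY-GDP and 50 uM GDP, with compounds in a concentration-titration series. After 5 min at room temperature, fluorescence (480 nm ex/540 nm em) is read every 5 min for 30 min. Data are normalized to control ATA and DMSO.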

[2] = target: Rap guanine nucleotide exchange factor 3 (Homo sapiens) (UniProt O95398); assay: Confirmatory qHTS for agonist of cAMP-regulated guanine nucleotide exchange factor 3 (EPAC1) (AID 1645881); note: nearly all actives have a fitted effect of over 75% in size; note: potency is the fitted concentration of half-maximal effect;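 for activation: EPAC1 catalysed release of BODIPY-GDP from Rap1B seen as fluorescence loss; 100% = effect of cAMP agonist control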
[3] = target: Rap guanine nucleotide exchange factor 4 (Homo sapiens) (UniProt Q8WZA2); assay: Confirmatory qHTS for agonist of cAMP-regulated guanine nucleotide exchange factor 4 (EPAC2) (AID 1645884);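 note: nucleotide exchange releases bodipy-GDP from Rap1 and this lowers its fluorescence; nearly all actives have a fitted effect of over 65% in size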; note: potency is the fitted concentration of half-maximal effect; for activation: % is set by controls: 0 for no effect and ±100 for the full control effect
Rap guanine nucleotide exchange factor 4 (Homo sapiens), sequence (Q8WZA2 whole entry, looked up): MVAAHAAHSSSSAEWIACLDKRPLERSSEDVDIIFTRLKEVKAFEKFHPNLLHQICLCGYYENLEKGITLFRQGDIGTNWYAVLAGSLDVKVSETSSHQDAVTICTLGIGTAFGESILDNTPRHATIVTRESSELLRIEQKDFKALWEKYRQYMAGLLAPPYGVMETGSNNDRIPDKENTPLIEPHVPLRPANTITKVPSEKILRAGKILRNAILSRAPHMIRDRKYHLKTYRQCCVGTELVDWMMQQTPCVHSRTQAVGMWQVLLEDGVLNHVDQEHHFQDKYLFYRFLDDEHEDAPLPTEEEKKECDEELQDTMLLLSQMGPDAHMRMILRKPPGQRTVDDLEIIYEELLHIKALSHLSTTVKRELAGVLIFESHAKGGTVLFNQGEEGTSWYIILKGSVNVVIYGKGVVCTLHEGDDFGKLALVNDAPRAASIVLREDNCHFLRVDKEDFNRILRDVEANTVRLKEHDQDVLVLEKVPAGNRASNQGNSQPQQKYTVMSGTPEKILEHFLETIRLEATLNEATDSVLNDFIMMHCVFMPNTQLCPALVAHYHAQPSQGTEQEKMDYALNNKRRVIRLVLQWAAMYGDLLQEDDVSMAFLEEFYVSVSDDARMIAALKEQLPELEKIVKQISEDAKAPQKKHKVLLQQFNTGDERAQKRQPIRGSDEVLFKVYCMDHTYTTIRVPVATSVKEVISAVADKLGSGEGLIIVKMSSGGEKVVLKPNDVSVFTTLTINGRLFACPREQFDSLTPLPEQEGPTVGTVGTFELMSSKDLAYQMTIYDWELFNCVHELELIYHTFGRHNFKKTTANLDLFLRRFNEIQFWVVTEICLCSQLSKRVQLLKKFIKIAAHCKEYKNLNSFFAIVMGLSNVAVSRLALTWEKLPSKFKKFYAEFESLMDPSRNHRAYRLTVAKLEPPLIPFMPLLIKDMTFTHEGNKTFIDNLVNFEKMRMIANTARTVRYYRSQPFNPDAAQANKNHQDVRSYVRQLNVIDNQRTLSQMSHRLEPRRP

[4] = target: Rap guanine nucleotide exchange factor 4 (Homo sapiens) (UniProt Q8WZA2); assay: Confirmatory qHTS for antagonist of cAMP-regulated guanine nucleotide exchange factor 4 (EPAC2) (AID 1645885); note: nearly all actives have a fitted effect of over 25% in size; note: potency is the fitted concentration of half-maximal effect; for activity change, negative = inhibition: % is set by controls: 0 for no effect and ±100 for the full control effect
[5] = target: Rap guanine nucleotide exchange factor 3 (Homo sapiens) (UniProt O95398); assay: Counterscreen qHTS for antagonist of cAMP-regulated guanine nucleotide exchange factor 3 (EPAC1) (AID 1645888);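 note: fluorescence loss as bound BODIPY-GDP is released from Rap1B; % of control where 0% means no effect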
Procedure, shortened: (§1)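 Measured: fluorescence of BODIPY-GDP bound to Rap1B, which falls as exchange proceeds. Conditions include 50 uM competing GDP, 5 and 30 min reads, and a later cAMP challenge for antagonist detection.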

[6] = target: Rap guanine nucleotide exchange factor 3 (Homo sapiens) (UniProt O95398); assay: Counterscreen qHTS for agonist of cAMP-regulated guanine nucleotide exchange factor 3 (EPAC1) (AID 1645889); note: nearly all actives have a fitted effect of over 40% in size; note: potency is the fitted concentration of half-maximal effect; for activation: % of control where 0% means no effect
Procedure, shortened: as §1

O=C1O/C(=C/c2ccccc2)N=C1c1ccccc1
inactive: Potency [1] | Potency [2] | Potency [3] | Potency [4] | Potency [5] | Potency [6]

Cc1nn(CCc2nc(-c3ccco3)cs2)c2[nH]c(=O)cc(C(F)(F)F)c12
inactive: Potency [1] | Potency [2] | Potency [3] | Potency [4] | Potency [5] | Potency [6]

CCCCOc1ccccc1Cn1c(=O)sc2ccccc21
inactive: Potency [1] | Potency [2] | Potency [3] | outcome [4] inactive [at 12.7 µM] | Potency [5] | Potency [6]

C=CCOc1ccc(C(c2c(C(=O)O)[nH]c3ccccc23)c2c(C(=O)O)[nH]c3ccccc23)cc1
active: Potency [1] 33.8 µM
inactive: Potency [2] | Potency [3] | Potency [4] | Potency [5] | Potency [6]

Nc1nnc(-c2cccc(F)c2)s1
inactive: Potency [1] | Potency [2] | Potency [3] | Potency [4] | Potency [5] | Potency [6]

Oc1ccccc1-c1nc(NCc2ccccc2)c2ccccc2n1
inactive: Potency [1] | Potency [2] | Potency [3] | Potency [4] | Potency [5] | Potency [6]

CN1CCC/C1=C/C=C1\SC(=S)NC1=O
inactive: Potency [1] | Potency [4] | Potency [5]
active: Potency [2] 89.1 µM | Potency [3] 100 µM | Potency [6] 39.8 µM

CCN(CC(=O)Nc1ccccc1C(F)(F)F)C(=O)CCOc1ccccc1C
inactive: Potency [1] | Potency [2] | activation [3] -3.64% [at 17.1 µM, percent relative to cAMP agonist control] | Potency [4] | activity change, negative = inhibition [5] -14% [at 30.8 µM] | activation [6] 1.11% [at 30.8 µM]

Cc1ccc(S(=O)(=O)/N=C2/NC(=O)/C(=C\c3cc(Br)cc(Br)c3O)S2)cc1
active: Potency [1] 16.9 µM
inactive: Potency [2] | Potency [3] | Potency [4] | Potency [5] | Potency [6]

COc1ccc(C(=O)Nc2cc(OC)c(Cl)cc2OC)cc1
inactive: Potency [1] | Potency [2] | activation [3] 4.3% [at 17.1 µM, percent relative to cAMP agonist control] | Potency [4] | activity change, negative = inhibition [5] -12.1% [at 30.8 µM] | activation [6] 10.3% [at 30.8 µM]

CC(C)(C)C(=O)NCc1ccc(C(=O)CN2C(=O)NC3(CCCC3)C2=O)s1
inactive: Potency [1] | Potency [2] | Potency [3] | Potency [4] | Potency [5] | Potency [6]

O=C(CSCC(=O)N1CCOCC1)Nc1nc(-c2ccccc2)cs1
inactive: Potency [1] | Potency [2] | Potency [3] | Potency [5] | Potency [6]
active: Potency [4] 84.9 µM

OCC[n+]1ccc(/C=C/c2c[nH]c3ccccc23)cc1
active: Potency [2] 56.2 µM | Potency [3] 100 µM | Potency [6] 56.2 µM
inactive: Potency [1] | Potency [4] | Potency [5]

CCOc1c(O)ccc(/C=C2\SC(=S)NC2=O)c1[N+](=O)[O-]
active: Potency [1] 37.9 µM
inactive: Potency [2] | Potency [3] | Potency [4] | Potency [5] | Potency [6]

Cn1cc(C(=O)N/N=C/C2=C(N3CCOCC3)C(=C\c3ccccc3)/CC2)ccc1=O
inactive: Potency [1] | Potency [2] | activation [3] -0.586% [at 17.1 µM, percent relative to cAMP agonist control] | Potency [4] | activity change, negative = inhibition [5] -15% [at 30.8 µM] | activation [6] 5.8% [at 30.8 µM]

COc1ccc(N2CCN(C(=O)CSc3ncn[nH]3)CC2)cc1
inactive: Potency [1] | Potency [2] | Potency [3] | Potency [4] | Potency [5] | Potency [6]

Cc1ccc(Cn2c(SCC(=O)N/N=C/c3ccc(C)o3)nc3ccccc32)cc1
inactive: Potency [2] | Potency [3] | Potency [4] | Potency [5] | Potency [6]
active: Potency [1] 47.8 µM

COc1ccc(C2c3c(-c4ccccc4O)n[nH]c3C(=O)N2Cc2ccco2)cc1 (stereo not given)
inactive and 37.9 µM (active): Potency [4]
inactive: Potency [1] | Potency [2] | Potency [3] | Potency [5] | Potency [6]

CCNC(C(=O)c1c[nH]c2c(CC)cccc12)c1ccccc1 (stereo not given)
inactive: Potency [1] | Potency [2] | Potency [3] | Potency [4] | Potency [5] | Potency [6]

O=C(O)CCCCCN1C(=O)/C(=C/c2cn(-c3ccccc3)nc2-c2cccs2)SC1=S
active: Potency [2] 79.4 µM | Potency [6] 14.1 µM
inactive: Potency [1] | activation [3] 17.7% [at 17.1 µM, percent relative to cAMP agonist control] | Potency [4] | activity change, negative = inhibition [5] 39% [at 30.8 µM]

Cc1ccccc1N(CC(=O)NC1CCCC1)C(=O)c1csnn1
inactive: Potency [1] | Potency [2] | activation [3] -0.443% [at 17.1 µM, percent relative to cAMP agonist control] | Potency [4] | activity change, negative = inhibition [5] -9.99% [at 30.8 µM] | activation [6] -0.253% [at 30.8 µM]

Cc1cc(N=Nc2ccccc2C(=O)O)c(C)c(C)c1O
active: Potency [1] 39.8 µM
inactive: Potency [2] | activation [3] -13.7% [at 17.1 µM, percent relative to cAMP agonist control] | Potency [4] | activity change, negative = inhibition [5] -28.9% [at 30.8 µM] | activation [6] 4.71% [at 30.8 µM]

N#C/C(=C(/O)CCl)c1nc2c(s1)CCc1ccccc1-2
active: Potency [1] 6.75 µM
inactive: Potency [2] | Potency [3] | Potency [4] | Potency [5] | Potency [6]

Cc1cc2ccccn2c1C(=O)c1ccc(C#N)cc1
inactive: Potency [1] | Potency [2] | Potency [3] | Potency [4] | Potency [5] | Potency [6]

O=C(O)c1cc(N/N=C/c2ccncc2)ccc1Cl
inactive: Potency [1] | Potency [2] | activation [3] 1.56% [at 17.1 µM, percent relative to cAMP agonist control] | Potency [4] | activity change, negative = inhibition [5] -14% [at 30.8 µM] | activation [6] 24.2% [at 30.8 µM]

COc1ccc(CN2C(=O)c3cccnc3C2Nc2cc(Cl)c(OC)cc2OC)cc1 (stereo not given)
active: Potency [1] 75.7 µM
inactive: Potency [2] | Potency [3] | Potency [4] | Potency [5] | Potency [6]

Cc1ccc2c(c1)c(/C=C/c1cc[n+](C)cc1)c(C)n2C
inactive: Potency [1] | Potency [4] | Potency [5]
active: Potency [2] 100 µM | Potency [3] 100 µM | Potency [6] 8.91 µM

C=CCn1c(CSCc2ccc(Cl)cc2Cl)nnc1SCC(=O)Nc1ccc(C(=O)O)cc1
inactive: Potency [1] | Potency [2] | activation [3] 0.968% [at 17.1 µM, percent relative to cAMP agonist control] | Potency [4] | activity change, negative = inhibition [5] -5.41% [at 30.8 µM] | activation [6] 4.51% [at 30.8 µM]

CC1(C(=O)NS(=O)(=O)c2ccc(Cl)s2)CCN1C(=O)C1(c2ccc(Cl)cc2)CCC1 (stereo not given)
inactive: Potency [2] | Potency [3] | Potency [5] | Potency [6]
active: Potency [1] 9.53 µM | Potency [4] 8.49 µM

COc1cc(O)cc(O)c1C(=O)/C=C/c1ccccc1
active: Potency [1] 67.5 µM
inactive: Potency [2] | Potency [3] | Potency [4] | Potency [5] | Potency [6]

N=C1/C(=C\c2ccc(OC(=O)c3ccccc3Cl)cc2)C(=O)N=C2SC(N3CCOCC3)=NN12
inactive: Potency [2] | Potency [3] | Potency [4] | Potency [5] | Potency [6]
active: Potency [1] 19 µM

N#Cc1c(-c2ccccc2)nc(SCC(=O)N2c3ccccc3Sc3ccccc32)[nH]c1=O
inactive: Potency [2] | Potency [3] | Potency [4] | Potency [5] | Potency [6]
active: Potency [1] 19 µM

N#Cc1c(-c2ccccc2)nc(SCC(=O)Nc2ccc(OC(F)(F)Cl)cc2)[nH]c1=O
inactive: Potency [2] | Potency [3] | Potency [5] | Potency [6]
active: Potency [1] 67.5 µM | Potency [4] 12 µM

CC(NCc1cccn1C)c1ccccc1 (stereo not given)
inactive: Potency [1] | Potency [2] | Potency [3] | Potency [4] | Potency [5] | Potency [6]

Cc1ccc(C(CCN(Cc2ccccc2)C(=O)c2ccco2)c2ccco2)cc1 (stereo not given)
inactive: Potency [2] | Potency [3] | Potency [5] | Potency [6]
active: Potency [1] 37.9 µM | Potency [4] 53.6 µM

COC(=O)c1cc2sccc2n1Cc1ccc(F)cc1
inactive: Potency [1] | Potency [2] | Potency [3] | Potency [4] | Potency [5] | Potency [6]

COc1cc(-c2c(CCO)sc3ccccc23)cc(OC)c1OC
inactive: Potency [1] | Potency [2] | activation [3] 1.4% [at 17.1 µM, percent relative to cAMP agonist control] | Potency [4] | activity change, negative = inhibition [5] -51.2% [at 30.8 µM] | activation [6] 8.02% [at 30.8 µM]

COc1ccc(C/C(C)=N/NC(=O)c2cccnc2)cc1
inactive: Potency [1] | Potency [2] | activation [3] -0.201% [at 17.1 µM, percent relative to cAMP agonist control] | Potency [4] | activity change, negative = inhibition [5] -16% [at 30.8 µM] | activation [6] 7.53% [at 30.8 µM]

Nc1ncnc2nc(Sc3ccc(Cl)cc3)[nH]c12
inactive: Potency [1] | Potency [2] | Potency [3] | Potency [4] | Potency [5] | Potency [6]

Cc1onc(-c2c(F)cccc2Cl)c1C(=O)OCC(=O)N(C)c1ccccc1
inactive: Potency [1] | Potency [2] | activation [3] 4.47% [at 17.1 µM, percent relative to cAMP agonist control] | Potency [4] | activity change, negative = inhibition [5] -6.38% [at 30.8 µM] | activation [6] 12.2% [at 30.8 µM]

COc1ccc(NC(=O)Cn2cnc3sc(C)c(S(=O)(=O)N4CCOCC4)c3c2=O)c(OC)c1
inactive: Potency [1] | Potency [2] | activation [3] -0.644% [at 17.1 µM, percent relative to cAMP agonist control] | Potency [4] | activity change, negative = inhibition [5] -23.9% [at 30.8 µM] | activation [6] 3.18% [at 30.8 µM]

COc1ccc(CNC(=O)c2cc(=O)c3cc(C)ccc3o2)cc1
inactive: Potency [1] | Potency [2] | Potency [3] | Potency [4] | Potency [5] | Potency [6]

COC(=O)c1ccc(N2C(=O)CC(N3CCOCC3)C2=O)cc1 (stereo not given)
inactive: Potency [1] | Potency [2] | activation [3] 8.32% [at 17.1 µM, percent relative to cAMP agonist control] | Potency [4] | activity change, negative = inhibition [5] 6.34% [at 30.8 µM] | activation [6] 10.6% [at 30.8 µM]

O=C(Nc1ccc(F)cc1F)C1CCN(c2ncccn2)CC1
inactive: Potency [1] | Potency [2] | Potency [3] | Potency [4] | Potency [5] | Potency [6]

O=[N+]([O-])c1ccc(Cc2ccccn2)c([N+](=O)[O-])c1
inactive: Potency [1] | Potency [2] | Potency [3] | outcome [4] inactive; activator; fitted 0.12 uM [at 12.7 µM] | Potency [5] | Potency [6]
